Results on 14 compounds are retold here after PubChem BioAssay.

The nature of test [1]: inhibitors of TNFa-induced NFkB p65 translocation, primary screen, imaging, HUVEC, MLSMR starter and 10KST1 sets (AID 438;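 active = inhibition above 20% together with a positive visual image hit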;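 also: compound added about 3h40 before a 20 min TNFalpha stimulation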;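 as to inhibition: signal is the nuclear over cytoplasmic p65 intensity ratio per well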). As to conditions: HUVEC TNFa-induced p65 nuclear translocation; cell count: measured here: nuclei count (cytotoxicity indicator), at 2.08 µM; inhibition: at 2 µM, stronger effect = higher value, 0% TNFa-plus-vehicle, 100% no-TNFa wells.
A short description of test [2]: reduction of polyQ htt aggregates in cells – imaging, exon1htt(103Q)mCFP cells, high-content imaging, primary screen (AID 483;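 active = visual image review flags a hit and inhibition of aggregation exceeds 20%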;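 also: compound exposure lasted 3 days before fixation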;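 as to nuclei count: percent of the per-plate median nuclei count of sample wells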). As to conditions: exon1htt(103Q)mCFP cell line, aggregate imaging, at 2 µM; inhibition of aggregation: stronger effect = higher value; nuclei count: measured here: cell count, toxicity.
Test [3] can be described thus: endothelial E-selectin expression blockers – imaging, HUVEC, immunofluorescence, MLSMR starter and 10KST1 sets, primary screen (AID 487;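 active = visually confirmed hit in the image check and inhibition above 20%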;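 as to inhibition: signal is fraction of cell area covered by stained E-selectin grains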;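 as to nuclei count: 100% = median nuclei count of all wells on the same plate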). Particulars: HUVEC TNFalpha-induced E-selectin immunofluorescence imaging, at 2 µM; inhibition: stronger effect = higher value; nuclei count: measured here: cell number, toxicity.
Test [4] concerns the target Voltage-gated potassium channel subunit beta-2 (Rattus norvegicus) (UniProt P62483). Description: inhibitors of rat Kvbeta2 reductase activity – biochemical, NADPH fluorescence, primary screen (AID 622;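 active = fluorescence slope higher than the sample average by over 3 SD, cut at about -0.22 in these data, passing the limit was not always enough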;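 also: slope of raw intensity against log time taken from 70 to 1610 s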). Particulars: recombinant KvBeta, 4-cyanobenzaldehyde reduction, at 10 µM, stronger effect = higher value.
Test [5] has the same target. Put plainly: enhancers of rat Kvbeta2 NADPH turnover – biochemical, NADPH fluorescence, primary screen (AID 623;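 active = NADPH fluorescence slope more negative than the mean of all samples by about 3 SD, 99.7% confidence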;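 also: fluorescence intensity change per second fitted from 20 to 320 s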). Particulars: Recombinant KvBeta, NADPH fluorescence decrease slope, 10 min; at 10 µM; stronger effect = lower value.
Test [6] addresses Alpha-2C adrenergic receptor (Homo sapiens) (UniProt P18825). Put plainly: compounds altering alpha2C-coupled GIRK flux – cell-based, HEK293 alpha2C/GIRK1/2, thallium flux, primary screen (AID 624;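 active = fluorescence slope after compound addition differing from the mean of all screened samples at 99.7% confidence, in either direction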;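 also: slope of fluorescence ratio to pre-addition baseline per second over 15 to 24 s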). As to conditions: thallium flux BTC fluorescence, at 10 µM, actives lie on both sides.
The nature of test [7]: blockers of RIG-like receptor reporter activation – cell-based, Sendai virus stimulus, luciferase, 10K MLSCN set, TLR/RLR signaling modifier project, primary screen (AID 602276).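 Also: firefly luciferase from ISG56 promoter only with Renilla not read in this screen; 0% = Sendai virus plus DMSO and 100% = medium plus DMSO without virus.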 As to conditions: HEK293 RL24 IRF3 luciferase reporter, at 10 µM, stronger effect = higher value. Background: In a reporter assay the amount or activity of a reporter protein is the signal.
Test [8] is described as follows: TLR3 IRF3 reporter activation blockers – cell-based, poly I:C stimulus, luciferase, 10K MLSCN set, primary screen (AID 602277;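 active = inhibition of the reporter signal at or above 50%; inactive = inhibition below 50%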). As to conditions: HEK293-TLR3 RL24 IRF3 luciferase reporter, at 10 µM, stronger effect = higher value.

Structures are written as SMILES. Calls of active or inactive are those of the source.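 The calls were made as follows, unless noted: active = inhibition at or above 50% at 10 µM; inactive = inhibition below 50%.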

Alpha-2C adrenergic receptor (Homo sapiens), sequence (P18825 whole entry, looked up): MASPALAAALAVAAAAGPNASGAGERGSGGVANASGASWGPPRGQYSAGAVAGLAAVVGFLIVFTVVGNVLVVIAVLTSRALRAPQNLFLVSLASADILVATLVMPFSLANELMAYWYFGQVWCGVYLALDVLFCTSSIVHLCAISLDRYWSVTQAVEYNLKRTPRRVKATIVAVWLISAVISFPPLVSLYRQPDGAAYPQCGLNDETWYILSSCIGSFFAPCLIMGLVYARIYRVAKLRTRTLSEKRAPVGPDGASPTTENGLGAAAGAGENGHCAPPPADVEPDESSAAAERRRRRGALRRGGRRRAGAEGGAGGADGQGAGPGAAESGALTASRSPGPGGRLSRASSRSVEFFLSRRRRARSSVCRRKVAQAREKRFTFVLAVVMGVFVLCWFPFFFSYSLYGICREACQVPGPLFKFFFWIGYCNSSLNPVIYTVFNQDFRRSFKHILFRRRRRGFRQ
Voltage-gated potassium channel subunit beta-2 (Rattus norvegicus), sequence (P62483 whole entry, looked up): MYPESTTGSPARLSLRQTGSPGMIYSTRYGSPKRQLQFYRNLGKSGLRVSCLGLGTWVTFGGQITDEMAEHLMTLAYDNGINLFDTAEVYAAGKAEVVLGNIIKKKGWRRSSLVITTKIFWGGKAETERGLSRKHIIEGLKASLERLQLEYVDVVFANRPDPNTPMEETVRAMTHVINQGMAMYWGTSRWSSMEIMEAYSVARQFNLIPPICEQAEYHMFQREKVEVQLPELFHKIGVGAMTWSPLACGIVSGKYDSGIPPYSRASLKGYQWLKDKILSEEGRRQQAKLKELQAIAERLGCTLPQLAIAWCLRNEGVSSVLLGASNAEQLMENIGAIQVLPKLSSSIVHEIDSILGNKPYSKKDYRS

In general, inhibition refers to the relative decrease from the control value, in per cent. In the case of `COc1ccc(C(CNC(=O)c2ccc(OCC3CCCO3)cc2)N2CCOCC2)cc1` (centres undefined), in test [1], the cell count was 666. For the same compound, the inhibition in test [1] is 0.6% (inactive); in test [3], 7.9% (inactive); in test [7], 15.9% (inactive); in test [8], 20.4% (inactive). The inhibition of aggregation in test [2] was -1.9% (inactive). The results for the nuclei count in test [2] and in test [3] were 86.2% and 112%, respectively. For the same compound, the fluorescence slope in test [4] was -0.49 (inactive). For the same compound, the NADPH fluorescence slope in test [5] was -4e-05 (inactive). The slope in test [6] is 0.00447 (inactive).

`O=C(CCN1C(=O)C2C3C=CC(C3)C2C1=O)NC1CCCc2ccccc21` (centres undefined): the cell count in test [1] was 411. Also, the inhibition is 7.3% (inactive) in test [1], -138% (inactive) in test [3], 10.7% (inactive) in test [7] and 30.7% (inactive) in test [8]. For the same compound, in test [2], the inhibition of aggregation was 4.3% (inactive). Further, the nuclei count in test [2] and in test [3] was 104% in each case. The fluorescence slope in test [4] was -0.441 (inactive). The NADPH fluorescence slope in test [5] is -1.7e-05 (inactive). Also, the slope in test [6] was 0.00567 (inactive).

Consider `CCOc1ccccc1C(=O)NC(C)c1ccc2c(c1)OCO2` (centres undefined), for which the cell count in test [1] is 368. The inhibition is 0.8% (inactive) in test [1], -6.7% (inactive) in test [3], 15.1% (inactive) in test [7] and -8.04% (inactive) in test [8]. The inhibition of aggregation in test [2] is 0.3% (inactive). Besides, the nuclei count in test [2] worked out at 122%; in test [3], 92.4%. Moreover, the fluorescence slope in test [4] is -0.523 (inactive). Also, the NADPH fluorescence slope in test [5] is -5.4e-05 (inactive). Also, the slope in test [6] is 0.00595 (inactive).

On to `CCCn1nc(CC(=O)O)c2ccccc2c1=O`, for which the cell count in test [1] was determined as 468. Further, the inhibition is -12.3% (inactive) in test [1], -10.6% (inactive) in test [3], 16.7% (inactive) in test [7] and 16.8% (inactive) in test [8]. Also, the inhibition of aggregation in test [2] was 18.8% (inactive). The nuclei count came to 123% in test [2] and 119% in test [3]. In addition, in test [4], the fluorescence slope was -0.426 (inactive). Also, in test [5], the NADPH fluorescence slope is -3.1e-05 (inactive). Also, the slope in test [6] is 0.00533 (inactive).

On to `Cc1ccc(O)c(C(CC(=O)N2CCCC2)c2ccccc2)c1` (centres undefined), for which the cell count in test [1] turned out to be 478. Besides, the inhibition in test [1] was 1.6% (inactive); in test [3], -33% (inactive); in test [7], 3.98% (inactive); in test [8], 16.5% (inactive). Besides, the inhibition of aggregation in test [2] was 4.1% (inactive). In addition, the nuclei count in test [2] amounted to 103%; in test [3], 114%. The fluorescence slope in test [4] is -0.35 (inactive). Further, the NADPH fluorescence slope in test [5] is -4.7e-05 (inactive). The slope in test [6] was 0.00552 (inactive).

On to `CCOC(=O)CC12CN3CN(C1)CC(CC(=O)OCC)(C3)C2=O`, for which the cell count in test [1] was found to be 596. In addition, the inhibition is -28.6% (inactive) in test [1], -54.7% (inactive) in test [3], -1.85% (inactive) in test [7] and 25.3% (inactive) in test [8]. Besides, the inhibition of aggregation in test [2] was 7.3% (inactive). Further, the nuclei count is 83.7% in test [2] and 110% in test [3]. In test [4], the fluorescence slope is -0.497 (inactive). In test [5], the NADPH fluorescence slope was -2.2e-05 (inactive). Also, in test [6], the slope is 0.00533 (inactive).

Consider `Cc1ccc2nsnc2c1S(=O)(=O)N(Cc1cc2cccc(C)c2[nH]c1=O)CC1CCCO1` (centres undefined), for which the cell count in test [1] turned out to be 641. The inhibition in test [1] was 2.6% (inactive); in test [3], 42.1% (inactive); in test [7], 32.9% (inactive); in test [8], 18.9% (inactive). Besides, in test [2], the inhibition of aggregation is 6.3% (inactive). In addition, the nuclei count in test [2] was found to be 108%; in test [3] it was 92.6%. For the same compound, the fluorescence slope in test [4] was -0.578 (inactive). In addition, in test [5], the NADPH fluorescence slope was -6.5e-05 (inactive). In addition, the slope in test [6] is 0.00367 (inactive).

For `CCOc1cc(C(=O)Nc2ncccn2)cc(OCC)c1OCC`, the cell count in test [1] was 280. The inhibition in test [1] is 6.6% (inactive); in test [3], -193% (inactive); in test [7] it was 8.28% (inactive); in test [8], 27.2% (inactive). In addition, the inhibition of aggregation in test [2] is 38% (active). Moreover, the nuclei count in test [2] is 103%; in test [3] it was 100%. Also, the fluorescence slope in test [4] is -0.476 (inactive). Also, the NADPH fluorescence slope in test [5] is -2.8e-05 (inactive). Besides, in test [6], the slope is 0.0062 (inactive).

In the case of `Cc1cc(NC(=O)CSc2nccn2-c2ccc(F)cc2)no1`, the cell count in test [1] stood at 433. Further, the inhibition in test [1] is -0.3% (inactive); in test [3], -184% (inactive); in test [7], 13.6% (inactive); in test [8], 3.73% (inactive). The inhibition of aggregation in test [2] is -13.1% (inactive). Also, the nuclei count in test [2] turned out to be 111%; in test [3], 114%. Besides, in test [4], the fluorescence slope is -0.6 (inactive). Also, in test [5], the NADPH fluorescence slope is 9.8e-06 (inactive). Further, the slope in test [6] was 0.00665 (inactive).

As to `O=C(CSc1nnnn1-c1ccc(Cl)cc1)NC(=O)Nc1ccc2c(c1)OCCO2`, the cell count in test [1] is 336. The inhibition in test [1] is 5.6% (inactive); in test [3], -86.5% (inactive); in test [7], -24.8% (inactive); in test [8], -57% (inactive). Further, the inhibition of aggregation in test [2] is 19.6% (inactive). For the same compound, the nuclei count in test [2] was 84.7%; in test [3], 120%. In test [4], the fluorescence slope is -0.429 (inactive). For the same compound, the NADPH fluorescence slope in test [5] was -3.6e-05 (inactive). Also, the slope in test [6] was 0.00808 (inactive).

For the compound `COc1ccccc1-c1nnc(NC(=O)c2ccc(S(=O)(=O)N(C)Cc3ccccc3)cc2)o1`, the cell count in test [1] was 391. The inhibition in test [1] is 6.1% (inactive); in test [3], -6.7% (inactive); in test [7], 14.7% (inactive); in test [8], 25.7% (inactive). The inhibition of aggregation in test [2] was 9.9% (inactive). Moreover, the figures for the nuclei count in test [2] and in test [3] were 92.8% and 99.4%, respectively. Also, the fluorescence slope in test [4] was -0.478 (inactive). In test [5], the NADPH fluorescence slope was -1.3e-05 (inactive). In addition, in test [6], the slope is 0.00777 (inactive).

As to `CN(Cc1ccccc1)C(=O)CNC(=O)Cn1cnc2ccccc2c1=O`, in test [1], the cell count turned out to be 773. Further, the inhibition in test [1] was 1.1% (inactive); in test [3], -18.9% (inactive); in test [7], 4.6% (inactive); in test [8], 10.1% (inactive). In addition, the inhibition of aggregation in test [2] was -13.9% (inactive). The nuclei count is 95.7% in test [2] and 111% in test [3]. Also, the fluorescence slope in test [4] is -0.602 (inactive). Also, the NADPH fluorescence slope in test [5] was -2.5e-06 (inactive). For the same compound, in test [6], the slope is 0.00729 (inactive).

As to `O=C(CCNS(=O)(=O)c1cccs1)Nc1ccccc1F`, the cell count in test [1] stood at 714. Also, the inhibition is -16.8% (inactive) in test [1], -9.8% (inactive) in test [3], 6.58% (inactive) in test [7] and 7.01% (inactive) in test [8]. Also, in test [2], the inhibition of aggregation is -2.2% (inactive). In addition, the nuclei count stood at 102% in test [2] and 109% in test [3]. The fluorescence slope in test [4] was -0.3 (inactive). The NADPH fluorescence slope in test [5] was -6.3e-05 (inactive). Moreover, in test [6], the slope is 0.00565 (inactive).

As for `Cc1ccc(C)c(C(=O)CC2(O)C(=O)N(C)c3ccccc32)c1` (centres undefined), the cell count in test [1] was 497. In addition, the inhibition in test [1] is 0.7% (inactive); in test [3] it was -7% (inactive); in test [7], 2.91% (inactive); in test [8] it was 33.7% (inactive). In addition, the inhibition of aggregation in test [2] was -18% (inactive). In addition, the nuclei count worked out at 106% in test [2] and 122% in test [3]. Further, the fluorescence slope in test [4] was -0.45 (inactive). For the same compound, the NADPH fluorescence slope in test [5] was -5.8e-05 (inactive). Further, the slope in test [6] was 0.00346 (inactive).
